The values below come from PubChem BioAssay (Tox21).

Where “and” joins values, the source holds several entries; their conditions need not be identical. Equal values may be shown once. Inconclusive results are not listed. Calls of active or inactive are those of the source. Calls follow the shape of the dose curve; as a rule, active = well fitted curve in the direction sought with a large enough effect in the repeat runs; inconclusive = weak or mixed curves; inactive = no such curve, though single readings can be large; an effect the other way counts as inactive or inconclusive.

The nature of experiment [1]: A CellTox Green Cytotoxicity Assay to monitor cytotoxicity in HEK293 cells - 32 hour (AID 1224881). Also: nearly all actives have a fitted effect of over 40% in size. An outline of the steps: (§1)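 Read-out: fluorescence of a cell-impermeant cyanine dye staining DNA of dead cells, proportional to cytotoxicity. HEK293, 600 cells/well with reagent, compound (23 nL DMSO) added after 5 h; reads at 0, 8, 16, 24, 32, 40 h.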
Experiment [2] is described as follows: A CellTox Green Cytotoxicity Assay to monitor cytotoxicity in HepG2 cells - 32 hour (AID 1224883). Also: nearly all actives have a fitted effect of over 50% in size. Also: potency is read from the fitted curve at half-maximal effect. An outline of the steps: (§2)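 HepG2, 600 cells/well premixed w/ CellTox Green; 5 h settle, 37 C/5% CO2; pintool cpd add (DMSO); 37 C, 40 h; fluorescence read at 0, 8, 16, 24, 32, 40 h.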
A short description of experiment [3]: A CellTox Green Cytotoxicity Assay to monitor cytotoxicity in HEK293 cells - 8 hour (AID 1224884). Also: nearly all actives have a fitted effect of over 35% in size. Also: potency is read from the fitted curve at half-maximal effect. An outline of the steps:
as §1

A short description of experiment [4]: qHTS RealTime-Glo MT Cell Viability Assay in HEK293 cells - 8 hour (AID 1224887). Also: nearly all actives have a fitted effect of over 50% in size. Also: potency is read from the fitted curve at half-maximal effect. In a few lines:
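Luminescence readout at each listed time point; HEK293, 600 cells/well, RealTime-Glo MT reagent added with cells; compounds pinned (23 nL in DMSO) after 5 h at 37 C; continuous culture at 37 C.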

A short description of experiment [5]: A CellTox Green Cytotoxicity Assay to monitor cytotoxicity in HEK293 cells - 16 hour (AID 1224888). Also: nearly all actives have a fitted effect of over 35% in size. Also: potency is read from the fitted curve at half-maximal effect. An outline of the steps: as §1
Experiment [6] can be described thus: A CellTox Green Cytotoxicity Assay to monitor cytotoxicity in HepG2 cells - 8 hour (AID 1224890). Also: nearly all actives have a fitted effect of over 45% in size. Also: potency is read from the fitted curve at half-maximal effect. In a few lines:
as §2

Experiment [7] can be described thus: A CellTox Green Cytotoxicity Assay to monitor cytotoxicity in HepG2 cells - 0 hour (AID 1224882). Also: nearly all actives have a fitted effect of over 35% in size. An outline of the steps: as §2
The nature of experiment [8]: qHTS RealTime-Glo MT Cell Viability Assay in HepG2 cells - 0 hour (AID 1224889). Also: nearly all actives have a fitted effect of over 50% in size. An outline of the steps: (§3)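 Real-time, nonlytic viability: 600 HepG2 cells/well mixed with NanoLuc enzyme plus prosubstrate; 5 h settle, compound (DMSO) added by pintool; luminescence monitored over 40 h at 37 C.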
Experiment [9] can be described thus: qHTS RealTime-Glo MT Cell Viability Assay in HepG2 cells - 16 hour (AID 1224885). Also: nearly all actives have a fitted effect of over 50% in size. Also: potency is read from the fitted curve at half-maximal effect. In a few lines: as §3
A short description of experiment [10]: qHTS RealTime-Glo MT Cell Viability Assay in HEK293 cells - 24 hour (AID 1224886). Also: nearly all actives have a fitted effect of over 50% in size. Also: potency is read from the fitted curve at half-maximal effect. In a few lines: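 Cells + reagent dispensed (600 cells/well, HEK293) → 5 h at 37 C/5% CO2 → 23 nL compound in DMSO pinned → 40 h at 37 C → luminescence read at 0, 8, 16, 24, 32, 40 h.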

`Nc1ccc2c(c1)Cc1ccccc1-2`: the Potency entry in experiment [1], in experiment [2], in experiment [3], in experiment [4], in experiment [5] and in experiment [6] was “inactive” throughout.
Consider `CC(C)(C)NCC(O)c1ccccc1Cl` (stereo not given), for which the Potency entry in experiment [7], in experiment [3], in [4], in [5] and in experiment [6] was “inactive” each time. In experiment [8], the call was inactive.
In the case of `SCc1ccccc1`, the Potency result in [7], in [2], in experiment [3], in experiment [9], in [10] and in experiment [4] was “inactive” each time. Further, the Potency entry in experiment [5] and in experiment [6] was “inactive” each time.
Turning to `CCCCOC(=O)CCC(=O)OCCCC`, the Potency result in experiment [3], in experiment [9], in experiment [10], in [4], in [5] and in experiment [6] was “inactive” in each case. The result in [8] was inactive.
Consider `CCCCC#N`, for which the Potency entry in [7], in [2], in experiment [3], in experiment [9], in experiment [4] and in [5] was “inactive” in each case. Besides, the Potency result in experiment [6] is “inactive”. The molecule was called inactive in experiment [8].
In the case of `CC(C)(C)N(NC(=O)c1ccc(Cl)cc1)C(=O)c1ccccc1`, the Potency result in experiment [7], in [2], in [3], in experiment [9], in experiment [4] and in experiment [5] was “inactive” throughout. The Potency result in experiment [6] was “inactive”. For the same molecule, in experiment [8], the result was inactive.
`CCCC[P+](CC)(CCCC)CCCC` (tested in a mixture with another compound): the Potency result in experiment [7], in experiment [3], in experiment [4] and in [6] was “inactive” throughout.
`O=C(NCNC(=O)NC1C(=O)NC(=O)N1CO)NC1C(=O)NC(=O)N1CO` (stereo not given): the Potency result in [7], in experiment [3], in experiment [10], in experiment [4], in [5] and in experiment [6] was “inactive” throughout.
Consider `CN(C1CCCCC1)C1CCCCC1`, for which the Potency result in experiment [7], in experiment [2], in experiment [3], in [4], in experiment [5] and in experiment [6] was “inactive” in each case. Further, the result in experiment [8] was inactive.
With `CCCCCBr`, the Potency entry in experiment [7], in experiment [2], in [3], in experiment [9], in experiment [5] and in experiment [6] was “inactive” each time. Further, the molecule was classed as inactive in experiment [8].
For `CCCCCCCCCCCC[N+](C)(C)CCOc1ccccc1`, the Potency entry in experiment [7] was “inactive”. The Potency is 13.8 µM (active) and 8.49 µM (active) in [2]; 24.6 µM (active) in experiment [3]; 43.7 µM (active) and 21.3 µM (active) in [9]; 11 µM (active) and 10.7 µM (active) in [10]; 43.7 µM (active) and 23.9 µM (active) in [4]; 21.9 µM (active) and 23.9 µM (active) in experiment [5]. The Potency in experiment [6] was 55 µM (active) and 26.8 µM (active). For the same molecule, in experiment [8], the molecule was called inactive.
In the case of `C[N+]1(CCC(C(N)=O)(c2ccccc2)c2ccccc2)CCCCC1`, the Potency result in experiment [7], in experiment [2], in experiment [3], in experiment [9], in [4] and in experiment [5] was “inactive” throughout. The Potency result in experiment [6] is “inactive”. Moreover, the outcome in [8] was inactive.
`CCCC(C)(COC(N)=O)COC(=O)NC(C)C` (stereo not given): the Potency result in experiment [2], in experiment [3], in [9], in [10], in [4] and in experiment [5] was “inactive” throughout. In experiment [6], the Potency entry was “inactive”. Further, in experiment [8], the molecule was called inactive.
For the molecule `CC(C)CCON=O`, the Potency entry in experiment [7], in experiment [2], in experiment [3], in [9], in experiment [4] and in experiment [6] was “inactive” in each case. The molecule was classed as inactive in experiment [8].
In the case of `O=C1CC[C@@]2(O)[C@H]3Cc4ccc(O)c5c4[C@@]2(CCN3CC2CC2)[C@H]1O5`, the Potency entry in experiment [7], in experiment [2], in [3], in experiment [10], in experiment [4] and in experiment [5] was “inactive” in each case. Also, the Potency entry in experiment [6] was “inactive”. In addition, the outcome in experiment [8] was inactive.
For `CCC1(CCC(C)C)C(=O)NC(=O)NC1=O`, the Potency entry in experiment [3], in [9], in experiment [10], in [4], in experiment [5] and in experiment [6] was “inactive” throughout.
Take `CCC(=O)O[C@@H]1C=C2CCC3C(CCC4(C)C3CC[C@@H]4OC(=O)CC)C2CC1` (stereo not given in full): the Potency entry in experiment [3], in experiment [10] and in experiment [5] was “inactive” throughout. Besides, the call in experiment [8] was inactive.
With `CC(C)OC(=O)Cc1ccccc1`, the Potency result in experiment [7], in experiment [2], in experiment [3], in experiment [9], in [4] and in [5] was “inactive” throughout. Moreover, the Potency entry in experiment [6] was “inactive”. In experiment [8], the outcome was inactive.
Turning to `CC(Cc1ccccc1)NCc1ccccc1Cl` (stereo not given), the Potency result in [2], in [3], in experiment [10], in experiment [4], in experiment [5] and in experiment [6] was “inactive” each time.
For `C=CC(=O)NC(C)(C)CC(C)=O`, the Potency entry in experiment [7], in experiment [3], in experiment [9], in [4], in experiment [5] and in [6] was “inactive” throughout.
With `O=C(O)c1cc(Cl)ccc1Cl`, the Potency entry in experiment [7], in experiment [3], in [9], in experiment [10], in [4] and in experiment [5] was “inactive” each time. Besides, the Potency entry in [6] was “inactive”. The result in experiment [8] was inactive.
